Our source for the manual score values is PubChem BioAssay AID623911 (Vanderbilt High Throughput Screening Facility, 2012).

Structures are written as SMILES. Hit rate of the full screen: of about 2,100 compounds, about 770 (37%) were called active. Some of the results follow. Unmarked numbers belong to inactive results.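 Rule for the calls: active = by-eye trace score of 1 for enhancers or -1 for inhibitors, so actives lie on both sides (some results past the limit were not filed as active); inactive = score 0, or 3 fluorescent, or 4 baseline rise.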

The target of this test is G protein-activated inward rectifier potassium channel 2 (Homo sapiens) + G protein-activated inward rectifier potassium channel 1 (Homo sapiens) (UniProt P48051+P48549). Nature of the test: GIRK1/2 thallium flux modulators, retest, confirmation, cell-based, HEK293 rmGlu8/hGIRK1/2, FluoZin-2 (AID 623911). Conditions: HEK293 rmGlu8/hGIRK1/2, thallium flux FluoZin-2; actives lie on both sides; glutamate co-added at its EC20 level.
Chain of G protein-activated inward rectifier potassium channel 2 (Homo sapiens) + G protein-activated inward rectifier potassium channel 1 (Homo sapiens) (P48051 whole entry, looked up): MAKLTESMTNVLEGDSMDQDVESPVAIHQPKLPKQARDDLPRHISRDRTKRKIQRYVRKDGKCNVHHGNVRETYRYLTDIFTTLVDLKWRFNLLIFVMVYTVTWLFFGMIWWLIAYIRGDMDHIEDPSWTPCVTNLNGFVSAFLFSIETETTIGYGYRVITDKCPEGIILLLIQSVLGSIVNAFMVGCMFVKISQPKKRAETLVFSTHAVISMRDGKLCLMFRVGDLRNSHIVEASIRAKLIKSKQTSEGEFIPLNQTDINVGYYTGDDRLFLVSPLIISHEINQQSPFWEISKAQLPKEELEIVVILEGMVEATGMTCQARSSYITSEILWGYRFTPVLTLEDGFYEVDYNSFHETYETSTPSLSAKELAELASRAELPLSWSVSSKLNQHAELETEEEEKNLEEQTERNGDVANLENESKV
Chain of G protein-activated inward rectifier potassium channel 2 (Homo sapiens) + G protein-activated inward rectifier potassium channel 1 (Homo sapiens) (P48549 whole entry, looked up): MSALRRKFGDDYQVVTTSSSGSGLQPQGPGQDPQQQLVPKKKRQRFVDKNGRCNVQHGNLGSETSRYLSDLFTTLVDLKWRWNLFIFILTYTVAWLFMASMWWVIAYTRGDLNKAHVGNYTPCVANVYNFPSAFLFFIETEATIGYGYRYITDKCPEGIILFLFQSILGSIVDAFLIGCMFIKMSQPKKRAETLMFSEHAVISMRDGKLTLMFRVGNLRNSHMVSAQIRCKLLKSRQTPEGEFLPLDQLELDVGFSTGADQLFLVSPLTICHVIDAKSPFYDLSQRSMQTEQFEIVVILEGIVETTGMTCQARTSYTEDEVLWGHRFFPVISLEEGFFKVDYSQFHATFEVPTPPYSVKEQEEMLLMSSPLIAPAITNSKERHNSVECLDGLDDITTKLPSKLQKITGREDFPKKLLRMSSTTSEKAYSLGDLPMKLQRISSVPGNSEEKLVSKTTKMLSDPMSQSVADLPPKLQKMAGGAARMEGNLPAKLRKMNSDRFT
In the case of `Cc1cc2nc(CCN(C(=S)NCC(C)C)C3CCCC3)[nH]c2cc1C`, the manual score is 0. The result for `CCOC(=O)Cn1c(=O)oc2cc(S(=O)(=O)NCCCc3ccccc3)ccc21` reads 0; that for `Cc1ccccc1Cn1c(-c2cncs2)nc2ccccc21`, 0. The result for `CCCc1cc(-c2n[nH]c(=S)n2C(C)c2ccccc2)cs1` (stereo not given) reads 0; that for `O=C(Oc1c(Cl)cc(Cl)c2cccnc12)c1cccc([N+](=O)[O-])c1`, 1 (active); that for `CCn1c(SCc2nc(-c3ccccc3)no2)nc2ccccc21`, 0. For `O=C(Nc1ccccc1N1CCCCC1)c1ccccc1F` the value was 0; for `CCOC(=O)c1c(NS(=O)(=O)c2ccc(Br)cc2)sc2c1CCC2`, 1 (active). In the case of `COc1cc(NC(=O)CSc2nccc(C)n2)c(C)cc1[N+](=O)[O-]`, the manual score is 0. For `COC(=O)c1ccc(C(=O)OC)c(NC(=O)CSc2nc(-c3ccco3)cc(C(F)(F)F)n2)c1` the value was -0.5; for `Cc1ccc2oc(-c3cccc(NC(=S)NC(=O)c4cccs4)c3)nc2c1`, 0; for `O=C(CSc1nc(O)cc(=O)n1-c1ccccc1)N1CCCCC1`, 0. With `COC(=O)c1cccc(NC(=S)Nc2cccc(Cl)c2Cl)c1`, the manual score is 0. For `CCc1ccccc1N(C)C(=O)CCc1nc(-c2ccc(C)cc2)no1` the value was -1 (active); for `CS(=O)(=O)c1ccc2nc(NC(=O)C3C4C=CC(C4)C3C(=O)O)sc2c1` (stereo not given), 0. For the compound `CCN1CCN(C(=O)c2ccc3c(=O)n(C4CCCC4)c(=S)[nH]c3c2)CC1`, the manual score was 0. The result for `O=C(Cc1cccs1)Nc1cccnc1` reads 0. For `Nc1c(-c2ccccc2)cnn1-c1ccc(C(=O)O)cc1` the value was 0.

As for `O=C(NNS(=O)(=O)c1cc(Cl)cc(Cl)c1)c1sccc1-n1cccc1`, the manual score is 1 (active).

As to `O=C(CNC(=S)NC(=O)c1cccs1)c1ccccc1`, the manual score is 1 (active). As for `COc1ccc(-c2nnc(CSc3nc4ccccc4c(=O)n3C)o2)cc1OC`, the manual score was -1 (active). For `CS(=O)(=O)N(CC(=O)NCc1ccco1)c1ccc(Cl)c(C(F)(F)F)c1` the value was 0; for `CN1CCN(CC(=O)N2c3ccccc3C(C)(c3ccccc3)CC2(C)C)CC1` (stereo not given), -1 (active); for `CC(Sc1nc2ccccc2c(=O)[nH]1)C(=O)O` (stereo not given), 0. The result for `CCOc1ccccc1N1CCN(S(=O)(=O)c2cccs2)CC1` reads 0. As to `COC(=O)c1c(NS(=O)(=O)c2ccc(C)cc2)sc2c1CCC(C)C2` (stereo not given), the manual score was 0. For `COc1ccccc1C(=O)NNC(=S)NC(=O)c1sc2ccccc2c1Cl` the value was 0.5; for `COc1ccc(C(=O)Nc2ccc(S(=O)(=O)NCc3ccco3)cc2)cc1OC`, 0; for `Cn1cc(S(=O)(=O)Nc2ccc(F)cc2F)c(=O)n(C)c1=O`, 0. For `COc1ccc(/C=C2\N=C(SC)NC2=O)cc1` the value was 1 (active); for `O=C(N/C(=N\O)c1ccccc1)Nc1ccc(Cl)cc1`, 0; for `O=C(NC(=S)Nc1ccc(N2CCOCC2)cc1)c1ccco1`, 0. The result for `CC12CCC(C(=O)N(CSC(=S)N/N=C\c3ccccc3)C1=O)C2(C)C` (stereo not given) reads 1 (active); that for `CCCOc1nc2c(c(=O)n(C)c(=O)n2C)n1Cc1cccc2ccccc12`, -0.5; that for `O=c1c2ccc(Cl)cc2nc(-c2cccc(C(F)(F)F)c2)n1O`, 1 (active). As to `COc1cc(/C=C2/C(=O)N=C(N)N2C)cc(OC)c1OC`, the manual score is 0.

As for `CCOC(=O)c1c(NS(=O)(=O)Cc2ccccc2)sc2c1CCCC2`, the manual score was 1 (active). For `CSC1=NSC2=NC(=O)/C(=C/c3coc4ccccc4c3=O)C(=N)N12` the value was 3; for `Cc1cccc(N2CCN(C(=O)c3ccc(Cl)c(S(=O)(=O)N4CCc5ccccc5C4)c3)CC2)c1C`, 0. The result for `CCC/C(=N/NC(=O)c1cccc(Cl)c1)c1ccccc1` reads 0; that for `O=C(CSCc1ccc(Br)cc1)N=Nc1c(O)[nH]c2ccccc12`, 0. As for `CCc1cc(-c2n[nH]c(C)c2-c2nc3ccccc3n2C)c(O)c(CN2CCN(C)CC2)c1O`, the manual score was -1 (active). The result for `COc1cccc(NC(=O)CC2COc3ccccc3O2)c1` (stereo not given) reads 1 (active); that for `CN=C(C)C1=C(O)C(C(=O)OC)C(C)(C)CC1=O` (stereo not given), 0; that for `CCOc1ccc(-c2nc(-c3cccnc3)no2)cc1OCC`, 0. For `Cc1conc1NC(c1cccs1)c1ccc2cccnc2c1O` (stereo not given), the manual score was 0. `CCn1c(-c2cc3c(C(F)(F)F)nn(C)c3s2)n[nH]c1=S`: the manual score is 0. For `Cn1c(NC(=O)Cc2ccc(F)cc2)cc(=O)n(C)c1=O`, the manual score is 0. The result for `Cc1ccc(NC(=S)NNc2ncc(C(F)(F)F)cc2Cl)c(C)c1` reads 0; that for `Cc1ccc(NC(=S)c2nc3ccccc3[nH]2)cc1`, 1 (active); that for `CCSc1ccccc1C(=O)Nc1cccnc1`, 0. The result for `S=c1[nH]nc(-c2ccco2)n1/N=C/c1ccc(Cl)cc1Cl` reads 1 (active). For `CN(C=O)CP(=O)(O)CCN1CCCC1=O` the value was 0.

In the case of `O=C(C1CCN(S(=O)(=O)c2cccc3cccnc23)CC1)N1CC=C(c2ccccc2)CC1`, the manual score is -1 (active).

As for `CCc1cc(C(=O)NNC(=S)Nc2cccc(C)c2)cs1`, the manual score was 1 (active). With `CCOC(=O)c1c(NC(=S)NC)sc2c1CC(C)(C)SC2`, the manual score is 1 (active). Turning to `N/C(=N\OC(=O)Cc1ccccc1)c1ccc(Br)cc1`, the manual score was 0. Take `CCc1nnc(NC(=O)CSc2nnc(-c3c[nH]c4ccccc34)n2CC)s1`: the manual score is 0. With `CCCCNC(=S)N/N=C1\C(=O)c2cccc3cccc1c23`, the manual score is 0.

Consider `Clc1ccccc1-c1nnc2sc(-c3ccccn3)nn12`, for which the manual score was 0.5. Turning to `O=C(NC(=S)Nc1ccc(N2CCCCC2)cc1)c1cccs1`, the manual score is 1 (active). For `Fc1cc(F)c2nc(Nc3nc4c(F)cccc4s3)sc2c1` the value was 0.5. The result for `CC1(C)CC(=O)C2=C(C1)NC(SCC(=O)Nc1ccccc1)=C(C#N)C2c1ccco1` (stereo not given) reads 0. For `S=C1CCSc2ccc(Cl)cc2N1` the value was 1 (active); for `CCC1CCCCN1CCCn1c(=S)[nH]c2ccccc2c1=O` (stereo not given), 0.
